Source: PubChem BioAssay (NCI)
The panel holds about 83,000 compounds, 20% with a hit somewhere; the sample as a whole holds those more often.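 Values shown are percent growth following 48 h exposure of cells in 96-well plates to a single concentration of compound; below 10 was considered active.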 Values without a mark were called inactive. The source made the active and inactive calls.

Key:
Assay in all cases: NCI-60 one-dose screen, 48 h (100 = growth as untreated, 0 = no growth, -100 = all killed)
Conditions in all cases: 10 µM
SK-MEL-2 melanoma = system: SK-MEL-2 melanoma
EKVX NSCLC = system: EKVX NSCLC
UO-31 renal = system: UO-31 renal
TK-10 renal = system: TK-10 renal
ACHN renal = system: ACHN renal
CAKI-1 renal = system: CAKI-1 renal
A498 renal = system: A498 renal
MOLT-4 leukemia = system: MOLT-4 leukemia
SR leukemia = system: SR leukemia
RPMI-8226 leukemia = system: RPMI-8226 leukemia
OVCAR-8 ovarian = system: OVCAR-8 ovarian
OVCAR-5 ovarian = system: OVCAR-5 ovarian
OVCAR-4 ovarian = system: OVCAR-4 ovarian
IGROV1 ovarian = system: IGROV1 ovarian
OVCAR-3 ovarian = system: OVCAR-3 ovarian
NCI/ADR-RES ovarian = system: NCI/ADR-RES ovarian
CCRF-CEM leukemia = system: CCRF-CEM leukemia
SK-OV-3 ovarian = system: SK-OV-3 ovarian
HS 578T breast = system: HS 578T breast
SN12C renal = system: SN12C renal

Compound | growth (SK-MEL-2 melanoma) | growth (EKVX NSCLC) | growth (UO-31 renal) | growth (TK-10 renal) | growth (ACHN renal) | growth (CAKI-1 renal) | growth (A498 renal) | growth (MOLT-4 leukemia) | growth (SR leukemia) | growth (RPMI-8226 leukemia) | growth (OVCAR-8 ovarian) | growth (OVCAR-5 ovarian) | growth (OVCAR-4 ovarian) | growth (IGROV1 ovarian) | growth (OVCAR-3 ovarian) | growth (NCI/ADR-RES ovarian) | growth (CCRF-CEM leukemia) | growth (SK-OV-3 ovarian) | growth (HS 578T breast) | growth (SN12C renal)
O=S(=O)(NC1c2ccccc2Oc2ccccc21)c1cc(Cl)ccc1Cl | 103% | 98.6% | 79.3% | 95.6% | 82.7% | 88.7% | 94.3% | 96.7% | 66.8% | 96.7% | 93.5% | 109% | 80.9% | 95.5% | 98.7% | 93.5% | – | – | – | –
COc1ccc(-c2nnc(SCC(=O)c3ccccc3)o2)cc1 | 95.6% | 97.9% | 99.4% | 89.1% | – | 94.7% | 85.1% | 95.2% | 100% | 89% | 109% | 100% | 108% | – | 105% | 91.9% | 59.5% | 102% | 103% | –
CNC(=S)Sc1ccc([N+](=O)[O-])cc1[N+](=O)[O-] | 90.7% | 72.1% | – | 84.3% | 37.3% | 27% | 80.6% | 43.7% | 17.3% | 13.7% | 81.3% | 93.7% | 77.1% | 104% | 36.3% | 92.5% | 12.7% | 80.2% | 88.2% | –
COc1ccc(/C=C2\CCC3C(CCCC34OCCO4)C2=O)cc1 (stereo not given) | 88.4% | – | 80.5% | 95.3% | 93.6% | 80.2% | 106% | 78.2% | 35.5% | 81.2% | 97.2% | 91.7% | 100% | 83% | 75% | 75.8% | 79.1% | 97.1% | 106% | 96.8%
O=C(c1ccccc1)C(Nc1ccccc1)c1ccccc1 (stereo not given) | 90.9% | 86.2% | – | 93.6% | 89.2% | 87.3% | 94.6% | 90.8% | – | 84.8% | 87% | 93.3% | 92.3% | 75.9% | 97.1% | 93.1% | 94.1% | – | 95.1% | –
CCCCC(CC#N)(CCC)CCC | 102% | – | 90.6% | 92.7% | 102% | 90.3% | 103% | 97.5% | 93.6% | 100% | 104% | 104% | 93.2% | 102% | 106% | 97.7% | 94.7% | 94.8% | 113% | 106%
COC(=O)C1(C(=O)OC)C2C(=O)C3C(C21)C3(C(=O)OC(C)(C)C)C(=O)OC(C)(C)C (stereo not given) | 127% | – | 85.4% | 128% | 102% | 90% | 108% | 105% | 113% | 93.8% | 104% | 102% | 101% | 109% | 114% | 104% | 102% | 121% | 97.9% | 107%
N#Cc1ncc(-c2cc(F)ccc2F)c(NC2CCCCCC2)n1 | 74.9% | – | 81.5% | 101% | 88.8% | 88.2% | 58.2% | 79.4% | 81.6% | 57.8% | 88.4% | 98.9% | 80.3% | 86% | 103% | 91.2% | 81.3% | 91.6% | 58.2% | 80.8%
Cc1cccc2c1O/C(=C\c1ncc([N+](=O)[O-])n1C)C2=O | -45.3% (active) | – | -38.9% (active) | -34.3% (active) | 4.76% (active) | -29.7% (active) | -72.7% (active) | -0.52% (active) | 9.3% (active) | -13% (active) | -21.3% (active) | -15.7% (active) | -2.81% (active) | -18.1% (active) | -12.2% (active) | 2.37% (active) | 5.23% (active) | -17.5% (active) | -23.9% (active) | -48.5% (active)
C/C(=N\NC(=S)N1CCCC1)c1ccccn1 | 13.8% | – | -3.72% (active) | 28.5% | 15.5% | 6.32% (active) | -5.14% (active) | 3.06% (active) | 6.59% (active) | 12.9% | 11.1% | 40.3% | 3.92% (active) | -3.85% (active) | 23.8% | -5.31% (active) | 0.145% (active) | 26.5% | 31.8% | 14.3%
CCCCCCCCCCCC(c1ccccc1)N(C)C (stereo not given) | 116% | – | 68.9% | 134% | 92.5% | 93.2% | 71.2% | 82.1% | 77% | 83.5% | 97.7% | 99.2% | 84.7% | 96.1% | 106% | 96.1% | 69.1% | 108% | 93.3% | 90.7%
COc1cc(CSc2nc3ccc(C)cc3c(=O)n2-c2ccccc2)cc(OC)c1OC | 14.7% | – | 24.1% | 61.7% | 44.7% | 27.6% | 16% | 21.8% | 20.3% | 54.9% | 52.9% | 46.4% | 57.2% | 33.2% | -1.43% (active) | 17.8% | 15.8% | 13.6% | 28.2% | 37%
Cc1nnc2c3nnc(-c4ccc(Cl)cc4)n3c3ccccc3n12 | 99.9% | – | 72.4% | 92% | 101% | 93.2% | 94.3% | 89.9% | 77% | 95% | 98.1% | 100% | 115% | 91.8% | 104% | 107% | 90.3% | 92.5% | 97.9% | 97.7%
COc1cc(/C=C2\C(=O)Nc3cc(C)c(O)cc32)cc(OC)c1OC | 79.3% | – | 43% | 85% | 68.4% | 15.7% | 98.2% | 53% | 21.4% | -18.3% (active) | 72.1% | 94.5% | 62.6% | 47.7% | 35.7% | 51.4% | 16.3% | 77.5% | 56.6% | 71.3%
O=S(=O)(NCl)c1ccccc1 | 109% | – | 83.1% | 96.2% | 105% | 94.7% | 97.5% | 98.3% | 86% | 105% | 103% | 110% | 95.9% | 107% | 119% | 103% | 92.5% | 105% | 102% | 106%
CC(C)(C)CC(C)(C)c1ccc(O)c(Cc2ccc(Cl)cc2Cl)c1 | -76.9% (active) | -77.1% (active) | -98.7% (active) | -92.7% (active) | – | -83.3% (active) | -94% (active) | -62.7% (active) | – | -10.7% (active) | -43.4% (active) | – | -86.5% (active) | -82.8% (active) | -93.7% (active) | -81.1% (active) | -37.4% (active) | -86.6% (active) | – | –
COc1ccc(C2C=C(c3ccc(OC)c(OC)c3)N=C3SC=CN32)c(Br)c1 (stereo not given) | 104% | – | 67.9% | 106% | 76.6% | 71.5% | 74% | 25.1% | -14.8% (active) | -12.4% (active) | 66.2% | 102% | 62.5% | 69.8% | 56.9% | 78.2% | -2.4% (active) | 101% | 90.4% | 75%
